Laboratory results: PubChem BioAssay AID1159580 (chemical genetic matrix, 2015)
Where “and” joins values, the source holds several entries; their conditions need not be identical. Equal values may be shown once. Screen size: about 5,500 compounds; about 2,000 (36%) were called active. Not shown: some 18% with an inconclusive outcome. Rule as the data show it: active = normalized growth mostly below about 0.91 (no sharp cut-off); inconclusive = no clear call, values can overlap the other calls; inactive = mostly above about 0.92. This is one part of the list.

Experiment: chemical genetic growth profiling, strain panel (AID 1159580);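 also: tested at 20 µM; growth read once vehicle control cultures reached saturation at 30 °C; 1 = growth at the plate median or of vehicle wells; lower values mean less growth of the strain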
Details: S. cerevisiae deletion strains, growth OD

Measured: normalized growth

CCOC(=O)C1=C(C)NC(C)=C(C(=O)OC)C1c1cccc([N+](=O)[O-])c1 (stereo unspecified)
inactive: locus YAL013W, strain DEP1, active compounds read low 1 and 0.987 | locus YAL021C, strain ccr4, active compounds read low 0.996 | locus YAL026C, strain drs2, active compounds read low 1.01 | locus YAL030W, strain snc1, active compounds read low 0.997 | locus YBL061C, strain skt5, active compounds read low 1 | locus YBR009C, strain hhf1, active compounds read low 1.01 | locus YBR021W, strain FUR4, active compounds read low 0.977 | locus YBR023C, strain chs3, active compounds read low 0.999 | locus YBR171W, strain sec66, active compounds read low 1.01 | locus YBR229C, strain ROT2, active compounds read low 1.01 | locus YBR231C, strain swc5, active compounds read low 0.999 | locus YBR279W, strain paf1, active compounds read low 1.01 | locus YCL011C, strain gbp2, active compounds read low 0.995 | locus YCL016C, strain dcc1, active compounds read low 1.01 | locus YCL029C, strain bik1, active compounds read low 1.01 | locus YCL061C, strain MRC1 (second series), active compounds read low 0.985 | locus YCL061C, strain MRC1, active compounds read low 1.01 | locus YCL069W, strain vba3, active compounds read low 1.01 | locus YCR088W, strain abp1, active compounds read low 1.01 | locus YDL005C, strain med2, active compounds read low 1.01 | locus YDL035C, strain GPR1, active compounds read low 1 | locus YDL040C, strain nat1, active compounds read low 1 | locus YDL074C, strain BRE1, active compounds read low 0.988 | locus YDL101C, strain DUN1, active compounds read low 1 | locus YDL134C, strain PPH21, active compounds read low 1 | locus YDL185W, strain tfp1, active compounds read low 0.996 | locus YDL192W, strain arf1, active compounds read low 1 | locus YDR001C, strain nth1, active compounds read low 1.01 | locus YDR069C, strain doa4, active compounds read low 1.01 | locus YDR101C, strain arx1, active compounds read low 0.997 | locus YDR137W, strain rgp1, active compounds read low 0.98 | locus YDR150W, strain NUM1, active compounds read low 1 | locus YDR159W, strain sac3, active compounds read low 1.01 | locus YDR162C, strain NBP2, active compounds read low 0.945 | locus YDR195W, strain ref2 1.03 | locus YDR297W, strain sur2, active compounds read low 1 | locus YDR318W, strain mcm21, active compounds read low 1.02 | locus YDR334W, strain swr1, active compounds read low 1.02 | locus YDR335W, strain msn5, active compounds read low 1.02 | locus YDR363W, strain ESC2, active compounds read low 1 | locus YDR388W, active compounds read low 1.01 | locus YDR392W, strain spt3, active compounds read low 0.946 | locus YDR502C, strain sam2, active compounds read low 1 | locus YEL003W, strain gim4, active compounds read low 1.01 | locus YEL037C, strain rad23, active compounds read low 1.01 | locus YEL061C, strain CIN8 (second series), active compounds read low 1.01 | locus YEL061C, strain CIN8, active compounds read low 0.994 | locus YER002W, strain NOP16, active compounds read low 0.933 | locus YER015W, strain faa2, active compounds read low 1.02 | locus YER016W, strain bim1, active compounds read low 1.01 | locus YER110C, active compounds read low 1.01 | locus YER111C, strain swi4, active compounds read low 1.02 | locus YER155C, strain BEM2 (second series), active compounds read low 1.03 | locus YER155C, strain BEM2, active compounds read low 0.997 | locus YER167W, strain BCK2, active compounds read low 1 | locus YFR010W, strain ubp6, active compounds read low 1.02 | locus YGL078C, strain dbp3, active compounds read low 1.01 | locus YGL086W, strain mad1, active compounds read low 1.02 | locus YGL167C, strain pmr1, active compounds read low 1 | locus YGL173C, strain kem1, active compounds read low 1.01 | locus YGL227W, strain vid30, active compounds read low 1.01 | locus YGL240W, strain doc1, active compounds read low 0.994 | locus YGL248W, strain PDE1, active compounds read low 0.998 | locus YGL253W, strain hxk2, active compounds read low 1 | locus YGR078C, strain PAC10, active compounds read low 0.977 | locus YGR135W, strain pre9, active compounds read low 0.977 | locus YGR229C, strain SMI1, active compounds read low 0.961 and 1 | locus YGR252W, strain gcn5, active compounds read low 1.02 | locus YHR013C, strain ard1, active compounds read low 1.03 | locus YHR027C, strain rpn1, active compounds read low 1.01 | locus YHR030C, strain SLT2, active compounds read low 1.01 | locus YHR079C, strain IRE1 (second series), active compounds read low 1 | locus YHR094C, strain hxt1, active compounds read low 0.994 | locus YHR129C, strain ARP1, active compounds read low 1.01 | locus YHR142W, strain chs7, active compounds read low 0.976 | locus YHR200W, strain rpn10, active compounds read low 1 | locus YIL066C, strain RNR3, active compounds read low 1.02 | locus YIL073C, strain SPO22, active compounds read low 1.04 | locus YIL125W, strain kgd1, active compounds read low 0.999 | locus YIR030C, strain dcg1, active compounds read low 0.999 | locus YJL092W, strain hpr5, active compounds read low 1 | locus YJL095W, strain BCK1 (second series), active compounds read low 1.01 | locus YJL095W, strain BCK1, active compounds read low 0.994 | locus YJL115W, strain asf1, active compounds read low 1.02 | locus YJL129C, strain trk1, active compounds read low 0.992 | locus YJL134W, strain LCB3, active compounds read low 1 | locus YJL154C, strain vps35, active compounds read low 1.02 | locus YJL164C, strain tpk1, active compounds read low 1.01 | locus YJL166W, strain qcr8, active compounds read low 1.01 | locus YJL168C, strain set2, active compounds read low 1.01 | locus YJL187C, strain SWE1 (second series), active compounds read low 1.01
